# ELG1 DNA repair – inhibitors of ELG1-dependent DNA repair in HEK293T cells. HEK293T ELG1-luciferase reporter, luminescence, 16 h; DNA damage induced by 5-fluorouridine. Potency, µM (titrated, usually from 46.1 µM), actives largely listed as inhibitors. 330,000 compounds, 2.3% hits. AID 504467; note: nearly all actives have a fitted effect of over 55% in size
#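 Quantitative HTS, concentration-response format. 2,000 cells/well co-treated with 5-fluorouridine and compound, 16 hr in 5% CO2 at 37 °C; ONE-Glo luminescence read after 30 min.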
# NPC1 prom act – NPC1 promoter activation; Huh7 NPC1 promoter luciferase reporter, 24 h; Potency, µM (titrated, usually from 9.22 µM), most hits filed as activators; 320,000 compounds, 2.4% hits; AID 485313; note: nearly all actives have a fitted effect of over 60% in size
#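 Stable NPC1-promoter luciferase Huh7 line; cpd (DMSO) 24 h, 37 °C, 5% CO2; Amplite luciferase reagent 10 min RT; luminescence readout. qHTS format.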
# FLuc modulator – counter-screen for miR-21 project: firefly luciferase inhibitors or activators. P08659. purified FLuc, Km substrates, luminescence inhibition. Potency, µM (series often up to 57.5 µM), most hits filed as inhibitors. 360,000 compounds, 6.9% hits; note: nearly all actives have a fitted effect of over 55% in size
# Target sequence (P08659 whole entry, looked up): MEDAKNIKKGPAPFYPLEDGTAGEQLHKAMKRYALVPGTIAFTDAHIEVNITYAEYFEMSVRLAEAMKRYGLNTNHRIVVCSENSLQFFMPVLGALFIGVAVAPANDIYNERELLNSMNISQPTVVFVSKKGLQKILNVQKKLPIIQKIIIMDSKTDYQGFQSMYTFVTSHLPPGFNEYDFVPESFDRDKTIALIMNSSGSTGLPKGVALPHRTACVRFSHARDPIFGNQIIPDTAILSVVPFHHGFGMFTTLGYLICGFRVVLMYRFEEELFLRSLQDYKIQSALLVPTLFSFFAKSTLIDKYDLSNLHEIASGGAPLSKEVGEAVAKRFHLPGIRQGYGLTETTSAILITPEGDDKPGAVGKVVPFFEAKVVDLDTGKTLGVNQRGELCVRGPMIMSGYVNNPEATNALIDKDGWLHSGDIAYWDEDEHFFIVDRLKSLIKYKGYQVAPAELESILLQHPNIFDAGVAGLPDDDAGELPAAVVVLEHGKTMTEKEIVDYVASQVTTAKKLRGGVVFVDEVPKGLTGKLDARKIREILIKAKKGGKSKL
#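 Purified P. pyralis luciferase, 10 nM final, with Km-level 10 uM D-luciferin and 10 uM ATP in 50 mM Tris acetate pH 7.5, 10 mM Mg acetate, 0.01% Tween-20, 0.05% BSA; 6-point qHTS titration about 60 µM downward; luminescence read.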
# Rab9 promoter act – Rab9 promoter activation; Huh7 Rab9 promoter-luciferase reporter, luminescence, 24 h; Potency, µM (doses to about 9.22 µM), hits mostly activators; 320,000 compounds, 2.8% hits; AID 485297; note: nearly all actives have a fitted effect of over 60% in size
#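 Luciferase signal after 10 min detection reagent at ambient indicates Rab9 promoter upregulation; stably transfected Huh7 cells were treated 24 h with compound in DMSO at 37 °C, 5% CO2.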
# SMN2 splice up – enhancers of SMN2 splice variant expression. HEK293 SMN2-luciferase splicing reporter, luminescence, 30-36 h. AID 1458. Potency, µM (series often up to 46.1 µM), actives largely listed as activators. 210,000 compounds, 2.8% hits; note: nearly all actives have a fitted effect of over 55% in size
#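 qHTS luciferase splicing reporter: luminescence rises when SMN2 exon 7 is included in transfected HEK293 cells. Compound exposure lasted 30-36 h at 37C, with 4.5 mM final sodium butyrate as control, followed by a ONE-Glo read.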
# ELG1 genotox – induces genotoxicity in HEK293T cells with luciferase-tagged ELG1; HEK293T ELG1-luciferase reporter, luminescence, 16 h; Potency, µM (top dose mostly 46 µM), most hits filed as activators; 330,000 compounds, 1.3% hits; note: nearly all actives have a fitted effect of over 60% in size
#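 ELG1-luciferase HEK293T cells, 2,000/well; compound pinned in; 16 hr, 37 °C, 5% CO2; ONE-Glo, 30 min RT; luminescence on CCD imager.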
# Hits are given with their value; i = inactive; ? = inconclusive; nt = no result shown; [ ] = another dose, or the depositor's remark. Shown are actives, neighbours in structure and some others; about 9.4% of the full set was active somewhere. Calls come from the whole dose curve; as a rule, active = well fitted curve in the direction sought with a large enough effect; inconclusive = small, poorly fitted or top-dose-only effect, or another doubt; inactive = no such curve, though single readings can be large; an effect the other way counts as inactive or inconclusive.
SMILES,ELG1 DNA repair,NPC1 prom act,FLuc modulator,Rab9 promoter act,SMN2 splice up,ELG1 genotox
O=C(Nc1ccc(NC(=O)C23CC4CC(CC(C4)C2)C3)cn1)c1ccco1,?,1µM,6µM,i,i,2.3µM
CC(C)(C)c1ccc(/C=N/N2C(=O)CSC2=S)cc1,?,i,17µM,i,nt,i
O=S(=O)(c1ccc(Cl)cc1)c1nc(-c2ccccc2Br)oc1N1CCOCC1,nt,nt,i,nt,i,nt
COc1ccc2ccccc2c1CN1CCN(C(=O)c2ccco2)CC1,21µM,i,i,i,nt,i
COc1ccc(C(=O)Nc2ccc(-c3n[nH]c(=S)o3)cc2)cc1,i,i,3µM,?,nt,?
CC(C)OC(=O)[C@H]1O[C@H](CCCCOCc2ccccc2)[C@@H](C)[C@H]2O[C@H]21,nt,nt,nt,nt,i,nt
CC(=NC1CC1)C1=C(O)c2ccccc2C1=O,?,i,16.9µM,?,i,?
O=c1[nH]c(/C=C/c2ccccn2)nc2ccccc12,?,1.6µM,19µM,1.6µM,nt,?
CCn1c2ccc(C)cc2c2nc3cc(C(=O)O)ccc3nc21,?,i,27µM,?,i,?
Nc1c(C(=O)Nc2ccc3c(c2)OCCO3)nnn1Cc1ccc(F)cc1,?,2.51µM,?,2.24µM,nt,?
CCNc1nc(NCC)nc(N/N=C/c2ccc(Br)cc2)n1,i,i,i,i,i,i
CC(C)(C)c1cc(NCCCn2ccnc2)n2ncc(-c3ccccc3)c2n1,?,2µM,5.36µM,2.24µM,nt,?
Cc1cc(C)c(NC(=O)Cc2csc(C)n2)c(Cl)c1,nt,nt,i,nt,i,nt
Cc1c(C(=O)OCc2ccc(F)cc2)sc2nc3n(c(=O)c12)CCC3,i,i,15µM,i,nt,i
O=c1cc(O)c2sc3nc(C(F)(F)F)c4c(c3c2[nH]1)CCCCC4,i,i,19µM,i,i,i
O=C(Cn1nc(-c2ccccc2)c2cnc3ccccc3c21)Nc1ccccc1,nt,nt,i,nt,i,nt
CCCCOc1cccc(/C=N/NC(=O)c2csc(C)c2C)c1,i,i,7.6µM,i,i,i
C=CCSc1nncn1/N=C/c1ccc(OC)cc1,?,2.8µM,6.7µM,2.2µM,13µM,21µM
C/C(=N\NC(=O)c1ccccc1OCc1ccc(F)cc1)c1ccccn1,?,i,21µM,i,nt,i
c1ccc(COc2ccc(CN3CCN(c4ccccn4)CC3)cc2)cc1,?,?,6.7µM,2.2µM,i,21µM
CCc1nnc(NS(=O)(=O)c2ccc(NC(=O)c3ccc(Cl)cc3)cc2)s1,?,i,19µM,i,i,i
CC1(N)CCC(C(C)(C)N)CC1 (centres undefined),nt,nt,nt,nt,i,nt
CC(=O)c1c(C)[nH]c(C(=O)OCCOc2ccccc2)c1C,?,0.32µM,0.54µM,0.32µM,i,?
CCS(=O)(=O)N1CCc2nc(-c3ccccc3)sc2C1,?,0.63µM,4.8µM,1.1µM,nt,?
Cc1ccc(-c2cc(C(=O)N/N=C/c3c(C)nn(-c4ccccc4)c3C)n[nH]2)s1,?,i,10.7µM,i,i,i
SMILES,ELG1 DNA repair,NPC1 prom act,FLuc modulator,Rab9 promoter act,SMN2 splice up,ELG1 genotox
COc1cc(/C=N/n2cnnc2)ccc1OCc1ccc(C)cc1,?,i,?,i,i,23.1µM
CC1CCCC2(C1)NC(=S)N(c1ccccc1)N2 (centres undefined),i,i,i,i,i,i
COC(=O)c1ccc(N/C=C\C(=O)c2ccc3c(c2)OCO3)cc1,?,?,?,?,nt,i
COc1ccccc1/C=C1\N=C(C(C)(C)C)OC1=O,i,i,16.9µM,i,nt,i
O=C(O)c1cccc(CN2CCCCC2)c1,nt,nt,nt,nt,i[9.22 µM],nt
CCc1nc2oc3ccccc3c(=O)c2c(=O)n1-c1ccccc1,?,i,i,i,11µM,13µM
O=C(NCc1cccs1)c1ccc(CSc2nc3ccncc3n2Cc2cccc(F)c2)cc1,nt,nt,i,nt,i,nt
Cc1nc(NC(=O)C23CC4CC(CC(C4)C2)C3)sc1Cc1ccc2c(c1)OCO2,i,i,?,?,nt,?
CCCCN1C(=O)c2ccc(C(=O)Nc3cccc(C)c3C)cc2C1=O,i,i,i,i,i,i
